Results published in PubChem BioAssay (NCATS).
Inconclusive results are not listed. Activity calls are given as the source filed them.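 The calls were made as follows, unless noted: active = compounds whose dose series gives a full or clear partial fitted curve of increased nuclear translocation; inconclusive = weak partial curve or effect only at the top dose; inactive = no dose-dependent translocation response.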

Tested on: not listed separately
Experiment: Stat Signaling Pathway (AID 446; active = well fitted curve in either direction with a large enough effect, not every such curve was filed as active;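 also: ME-180 cervical cancer cells given 40 pM IL-6 alongside compound; SIE-controlled beta-lactamase reporter measured as 460/530 nm FRET emission ratio; % is scaled to controls: 0 for no effect and ±100 for the full control effect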)
Details: ME-180 (cervical carcinoma) SIE beta-lactamase reporter, IL-6 stimulated, 5 h; series mostly up to 17.2 µM; activity, negative = inhibition: at the top concentration
Procedure, shortened: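 IL-6/STAT signaling read in ME-180 cells via an SIE beta-lactamase reporter. Stimulus was 40 pM IL-6 (its AC50) for 5 hrs, so both activation and inhibition register.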

SMILES | activity, negative = inhibition
N[C@@H]1CCc2cc(O)c(O)cc2C1 | 13.8% [at 38 µM] (inactive)
CCN(CC)C(=O)N[C@H]1C[C@H]2c3cccc4[nH]cc(c34)C[C@@H]2N(C)C1 | -0.564% [at 38 µM] (inactive)
CNCCc1nc(N)n[nH]1 | 14.9% (inactive)
CC[C@H](CO)NC(=O)[C@@H]1C=C2c3cccc4[nH]cc(c34)C[C@@H]2N(C)C1 | -3.42% [at 38 µM] (inactive)
CC1=C(C(=O)OC(C)C)[C@]2(C(=O)N(CC(N)=O)c3ccccc32)C(C#N)=C(N)O1 | 11.1% (inactive)
O=C1CC[C@]2(O)[C@H]3Cc4ccc(O)c5c4[C@@]2(CCN3CC2CC2)[C@@H]1O5 | 3.66% (inactive)
CCCCc1nc(N2CCNCC2)c(C#N)c2c1CSC(C)(C)C2 | 5.79% (inactive)
CN1C[C@@H](CNC(=O)OCc2ccccc2)C[C@H]2c3cccc4c3c(cn4C)C[C@@H]21 | -1.12% [at 38 µM] (inactive)
CC1CCC(C(C)C)C(OP(N)(=O)c2ccccc2)C1 (configuration not stated) | 7.54% (inactive)
CC(=O)[C@@H]1CC[C@@H]2[C@H]3CC[C@H]4C[C@@H](O)CC[C@]4(C)[C@@H]3C(=O)C[C@]21C | -4.41% [at 38 µM] (inactive)
CNc1ccc2oc(C[C@@H]3O[C@@]4(CC[C@H]3C)O[C@@H]([C@@H](C)C(=O)c3ccc[nH]3)[C@@H](C)C[C@H]4C)nc2c1C(=O)O | 14.6% [at 38 µM] (inactive)
O=C1NCCN2CCCC12 (configuration not stated) | 7.9% (inactive)
C/C(Cl)=C/CC1(CN2CCCC2=O)C(=O)NC(=O)NC1=O | 8.07% (inactive)
C=CCn1c(O)c(C=Nc2ccc(N(CC)CC)cc2)c(=O)[nH]c1=O | -13.3% (inactive)
COc1ccc2c(c1)[C@]13CCCC[C@@H]1[C@H](C2)N(C)CC3 | 3.1% [at 38 µM] (inactive)
CCOC(=O)c1cc(C)n(CCc2cnc[nH]2)c1C | 2.7% (inactive)

SMILES | activity, negative = inhibition
COCCOC(=O)C1=C(N)Oc2c(c(=O)oc3ccccc23)[C@@]12C(=O)Nc1ccccc12 | 0.86% (inactive)
CC1(C)CC(n2[nH]c(=O)c3c2NC(=O)CSC3c2ccccc2)CCO1 (configuration not stated) | -3.71% (inactive)
CC(C)(C)NC[C@H](O)c1ccccc1Cl | -5.97% [at 38 µM] (inactive)
O=C(COc1ccc2ccccc2c1)N1CCN(C2CCN(Cc3ccccc3)CC2)CC1 | 2.81% (inactive)
C=CCN1CC[C@]23c4c5ccc(O)c4O[C@@H]2C(=O)CC[C@@]3(O)[C@H]1C5 | -6.7% [at 38 µM] (inactive)
CN1C(=O)CN=C(c2ccc(Cl)cc2)c2cc(Cl)ccc21 | -6.62% (inactive)
CCOC(C(=O)OCC(O)CN(CC)CC)(c1ccccc1)c1ccccc1 (configuration not stated) | 15.5% (inactive)
CCCCCCn1c(O)c(C=NC2CCN(Cc3ccccc3)CC2)c(=O)[nH]c1=O | -26.2% (inactive)
CC(C)[C@H]1C(=O)N2CCC[C@H]2[C@]2(O)O[C@](NC(=O)[C@@H]3C=C4c5cccc6[nH]cc(c56)C[C@H]4N(C)C3)(C(C)C)C(=O)N12 | -8.44% (inactive)
CC(C)(O)[C@H]1[C@H]2OC(=O)[C@@H]1[C@]1(O)C[C@H]3O[C@]34C(=O)O[C@H]2[C@]14C (tested in a mixture with another compound) | -9.63% [at 38 µM] (inactive)
CCCCOCCCn1c(N)c(C(=O)OCCOC)c2nc3ccccc3nc21 | 3.23% (inactive)
CCN(CC)CCCNC(=O)c1c(O)c2ccccc2n(Cc2ccccc2)c1=O | -3.74% (inactive)
CCOc1ccccc1-n1c(O)c(C=Nc2ccc(N(CC)CC)cc2)c(=O)[nH]c1=O | -22% (inactive)
CCC(=NCCOc1ccc(Cl)cc1)c1c(O)n(C)c(=O)n(C)c1=O | -28.9% (inactive)
CCC(=NCCN1CCCCC1)c1c(O)n(C)c(=O)n(C)c1=O | 2.16% (inactive)
CC1CN=C(Nc2ccc(N(C)C)cc2)S1 (configuration not stated) | 9.23% (inactive)

Molecular target: Glucocorticoid receptor (Homo sapiens) (UniProt P04150)
Experiment: GR-GFP Redistribution (AID 450); also: potency is read from the fitted curve at half-maximal effect
Details: U2OS GR-GFP nuclear translocation, laser cytometry, 2 h

Chain of Glucocorticoid receptor (Homo sapiens) (P04150 whole entry, looked up): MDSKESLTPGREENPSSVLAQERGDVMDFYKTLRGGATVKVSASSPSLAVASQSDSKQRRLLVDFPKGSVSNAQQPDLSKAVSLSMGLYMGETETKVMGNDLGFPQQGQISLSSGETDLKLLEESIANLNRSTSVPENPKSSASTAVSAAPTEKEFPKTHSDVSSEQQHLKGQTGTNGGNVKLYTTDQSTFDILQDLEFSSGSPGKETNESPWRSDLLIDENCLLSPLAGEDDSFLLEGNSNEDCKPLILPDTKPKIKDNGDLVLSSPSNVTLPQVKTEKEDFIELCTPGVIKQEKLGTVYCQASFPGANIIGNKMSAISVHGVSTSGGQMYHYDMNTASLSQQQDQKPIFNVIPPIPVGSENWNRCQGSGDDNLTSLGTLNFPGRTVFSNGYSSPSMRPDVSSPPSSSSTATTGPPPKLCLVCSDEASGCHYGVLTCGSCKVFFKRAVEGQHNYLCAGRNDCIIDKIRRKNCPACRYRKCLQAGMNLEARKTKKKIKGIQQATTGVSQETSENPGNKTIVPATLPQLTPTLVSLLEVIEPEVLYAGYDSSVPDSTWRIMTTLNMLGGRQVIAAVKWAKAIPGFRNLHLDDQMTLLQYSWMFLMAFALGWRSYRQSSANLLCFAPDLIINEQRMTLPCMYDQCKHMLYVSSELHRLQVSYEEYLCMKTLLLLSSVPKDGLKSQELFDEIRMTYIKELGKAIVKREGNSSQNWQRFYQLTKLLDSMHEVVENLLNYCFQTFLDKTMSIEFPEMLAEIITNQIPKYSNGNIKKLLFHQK

SMILES | Potency
N[C@@H]1CCc2cc(O)c(O)cc2C1 | > 46 µM (inactive)
CC(C)n1cc2c3c(cccc31)[C@@H]1C[C@H](C(=O)O[C@@H](C)[C@H](C)O)CN(C)[C@H]1C2 | > 46 µM (inactive)
CNCCc1nc(N)n[nH]1 | > 20.6 µM (inactive)
CC1(C)[C@@H]2CC[C@]1(C)CN(CCC[N+](C)(C)C)C2 | > 46 µM (inactive)
CC[C@H](CO)NC(=O)[C@@H]1C=C2c3cccc4[nH]cc(c34)C[C@@H]2N(C)C1 | > 46 µM (inactive)
CC1=C(C(=O)OC(C)C)[C@]2(C(=O)N(CC(N)=O)c3ccccc32)C(C#N)=C(N)O1 | > 20.6 µM (inactive)
CCCCc1nc(N2CCNCC2)c(C#N)c2c1CSC(C)(C)C2 | > 20.6 µM (inactive)
COC(=O)C(O)(c1ccc(NC(=O)c2ccco2)c(OC)c1)C(F)(F)F (configuration not stated) | > 20.6 µM (inactive)
CN1C[C@@H](CNC(=O)OCc2ccccc2)C[C@H]2c3cccc4c3c(cn4C)C[C@@H]21 | > 46 µM (inactive)
CC1CCC(C(C)C)C(OP(N)(=O)c2ccccc2)C1 (configuration not stated) | > 20.6 µM (inactive)
N[C@@H](Cc1cc(O)c(O)cc1O)C(=O)O | > 46 µM (inactive)
CNc1ccc2oc(C[C@@H]3O[C@@]4(CC[C@H]3C)O[C@@H]([C@@H](C)C(=O)c3ccc[nH]3)[C@@H](C)C[C@H]4C)nc2c1C(=O)O | > 46 µM (inactive)
O=C1NCCN2CCCC12 (configuration not stated) | > 20.6 µM (inactive)
C/C(Cl)=C/CC1(CN2CCCC2=O)C(=O)NC(=O)NC1=O | > 20.6 µM (inactive)
C=CCn1c(O)c(C=Nc2ccc(N(CC)CC)cc2)c(=O)[nH]c1=O | > 20.6 µM (inactive)
COc1ccc2c(c1)[C@]13CCCC[C@@H]1[C@H](C2)N(C)CC3 | > 46 µM (inactive)
CCOC(=O)c1cc(C)n(CCc2cnc[nH]2)c1C | > 20.6 µM (inactive)
COCCOC(=O)C1=C(N)Oc2c(c(=O)oc3ccccc23)[C@@]12C(=O)Nc1ccccc12 | > 20.6 µM (inactive)

SMILES | Potency
CC1(C)CC(n2[nH]c(=O)c3c2NC(=O)CSC3c2ccccc2)CCO1 (configuration not stated) | > 20.6 µM (inactive)
CC(C)(C)NC[C@H](O)c1ccccc1Cl | > 46 µM (inactive)
O=C(COc1ccc2ccccc2c1)N1CCN(C2CCN(Cc3ccccc3)CC2)CC1 | > 20.6 µM (inactive)
CN1C(=O)CN=C(c2ccc(Cl)cc2)c2cc(Cl)ccc21 | > 20.6 µM (inactive)
CCOC(C(=O)OCC(O)CN(CC)CC)(c1ccccc1)c1ccccc1 (configuration not stated) | > 20.6 µM (inactive)
CCCCCCn1c(O)c(C=NC2CCN(Cc3ccccc3)CC2)c(=O)[nH]c1=O | > 20.6 µM (inactive)
CC(C)[C@H]1C(=O)N2CCC[C@H]2[C@]2(O)O[C@](NC(=O)[C@@H]3C=C4c5cccc6[nH]cc(c56)C[C@H]4N(C)C3)(C(C)C)C(=O)N12 | > 20.6 µM (inactive)
CC(C)(O)[C@H]1[C@H]2OC(=O)[C@@H]1[C@]1(O)C[C@H]3O[C@]34C(=O)O[C@H]2[C@]14C (tested in a mixture with another compound) | > 46 µM (inactive)
CCCCOCCCn1c(N)c(C(=O)OCCOC)c2nc3ccccc3nc21 | > 20.6 µM (inactive)
C=CCN1CC[C@@]23CCCC[C@@H]2[C@@H]1Cc1ccc(O)cc13 | > 46 µM (inactive)
CCN(CC)CCCNC(=O)c1c(O)c2ccccc2n(Cc2ccccc2)c1=O | > 20.6 µM (inactive)
CCOc1ccccc1-n1c(O)c(C=Nc2ccc(N(CC)CC)cc2)c(=O)[nH]c1=O | > 20.6 µM (inactive)
CCC(=NCCOc1ccc(Cl)cc1)c1c(O)n(C)c(=O)n(C)c1=O | > 20.6 µM (inactive)
C[C@H](N)c1cccc(Cl)c1Cl | > 46 µM (inactive)
CCC(=NCCN1CCCCC1)c1c(O)n(C)c(=O)n(C)c1=O | > 20.6 µM (inactive)
C=C(C)[C@@H]1CN[C@H](C(=O)O)[C@H]1CC(=O)O | > 46 µM (inactive)
CC1CN=C(Nc2ccc(N(C)C)cc2)S1 (configuration not stated) | > 20.6 µM (inactive)
